Bioassay records from PubChem BioAssay.
An excerpt weighted towards active compounds, which were near 5.3% of everything screened.
SUMO Mot1 rescue: SUMOylation pathway inhibition by Mot1-301 growth rescue | S. cerevisiae Mot1-301 growth rescue, ATP luminescence, 38.5C; percent above DMSO median, 100 means doubled | growth rescue, % at 18.8 µM | 320,000 compounds, 1% hits | AID 2716;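 active = every valid replicate shows activation above 250% relative to neutral control wells; inactive = the rest, any valid replicate at or below 250%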;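 also: OY570 slx delta 5 strain wells were the positive control but not used for scaling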
HIF act: HIF pathway transcriptional activation. U2OS HRE-luciferase reporter, luminescence; normalized: DMSO 0%, desferrioxamine 100%. activation, % at 7.5 µM (by protocol). 300,000 compounds, 0.32% hits;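 active = mean activation of at least 10% of the iron chelator positive control signal, with at least half of replicates also reaching 10%; inconclusive = mean and replicate majority disagree about reaching 10%; inactive = mean and most replicates under 10%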
ALR inh: blocks human ALR sulfhydryl oxidase activity; P55789; inhibition, % (test concentration not listed); purified ALR, DTT oxidation, H2O2 HRP-luminol luminescence; 290,000 compounds, 3.8% hits;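 active = mean replicate inhibition above about 79%, with every replicate also reaching it, limit read from the data; inconclusive = only one of the two criteria met; inactive = mean below limit and not every replicate reaching it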
Target sequence (P55789 whole entry, looked up): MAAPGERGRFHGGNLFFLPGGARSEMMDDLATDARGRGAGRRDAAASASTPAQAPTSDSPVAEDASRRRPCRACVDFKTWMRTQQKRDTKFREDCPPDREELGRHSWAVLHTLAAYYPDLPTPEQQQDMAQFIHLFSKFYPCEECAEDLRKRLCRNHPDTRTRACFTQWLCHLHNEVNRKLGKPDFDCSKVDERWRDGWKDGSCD
PfM18AAP inh: blocks P. falciparum M18 aspartyl aminopeptidase. recombinant PfM18AAP, H-Glu-NHMec fluorogenic cleavage. inhibition, % at 7.35 µM. 290,000 compounds, 1.2% hits. AID 1822;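 active = inhibition above the campaign mean inhibition over all tested compounds plus 3 SD, cut at about 28% in these data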;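 also: 0% = plate median of test compound wells and 100% = 2 mM ZnCl2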
* marks the source's active call; other numbers are inactive results; i = inactive; ? = inconclusive; . = not tested or not shown.

SMILES	SUMO Mot1 rescue	HIF act	ALR inh	PfM18AAP inh
CC(C)Oc1ccc(Cc2cnc(=S)[nH]c2N)cc1	i	-1	1	31*
O=C(CCS(=O)(=O)c1ccccc1)N1CCN(c2ccccc2)CC1	-12	2	99*	2
O=C(NC(Cc1ccccc1)C(=O)O)/C(=C/c1cccc([N+](=O)[O-])c1)NC(=O)c1cccc(Br)c1 (configuration not stated)	-17	1	98*	6
COCCn1c(-c2cccc([N+](=O)[O-])c2)nc2c1c(=O)[nH]c(=O)n2Cc1ccccc1	10	0	99*	-1
CN(CC1COc2ccccc2O1)C(=O)c1ccc(N(C)C)cc1 (configuration not stated)	3	0	89*	-11
Cc1cccc(NC(=S)NNC(=O)c2nn(C)cc2Cl)c1	6	1	89*	12
COc1c2ccoc2nc2c(OC)c(OCC(OC(C)=O)C(C)(C)O)ccc12 (configuration not stated)	26	0	-2	3
O=C(c1cc(C(=O)c2ccco2)cc(C(=O)c2ccco2)c1)c1ccco1	-11	0	97*	-12
COc1cc(/C=C(\C#N)C(=O)N2CCCCC2)ccc1O	-4	1	99*	6
CCOc1ccc(C(=O)Nc2ccc(N3CCN(C)CC3)cc2)cc1	-7	2	0	-1
CCCC(=O)Nc1ccc(-c2csc(N/N=C\c3ccncc3)n2)cc1	-22	1	98*	17
CCOC(=O)c1cc2c(ccn2C)n1Cc1ccc(Cl)cc1	8	-1	.	5
COc1cccc(-c2c(NC(=O)c3ccco3)oc3ccc(Cl)cc3c2=O)c1	6	0	5	8
CCOc1ccccc1N1CCN(C(=O)C2CSC3(C)CCC(=O)N23)CC1 (configuration not stated)	8	.	.	.
COc1cc(C)nc(Oc2ccc(/C=N/O)cc2)n1	-4	0	98*	-8
CCOC(=O)C1=C(O)c2ccccc2C(=O)/C1=C\c1ccc(C)cc1	280*	.	.	6
Cc1c(N=C2NN=C(c3c[nH]c4ccccc34)CS2)c(=O)n(-c2ccccc2)n1C	409	0	.	10
CCOC(=O)/C(=N\Nc1ccccc1Cl)N(C)C1CCCCC1	25	0	99*	1
Cn1c2ccccc2c(=O)c2c(=O)n(C3CCCCC3)c(-c3ccco3)nc21	580*	1	1	5
Cc1ccc(-n2c(N)cc(=O)nc2SCC(=O)N2CCN(c3ccccc3)CC2)cc1C	-12	0	68	1
Cc1ccc(NC(=O)COC(=O)CCc2ccccc2)cc1S(=O)(=O)N1CCOCC1	85	.	.	.
O=C(Cn1cc(S(=O)(=O)Cc2ccccc2)c2ccccc21)Nc1ccccc1	-15	-1	.	-8
CC1CN(S(=O)(=O)c2cccc(C(=O)Nc3ccccc3N3CCCC3)c2)CC(C)O1 (configuration not stated)	110	0	97*	.
Cc1ccc[n+](CC(=O)Nc2ccc(N(C)C)cc2)c1	-16	-34	100*	-10
CCN(CC(=O)Nc1ccccc1OC)C(=O)CC1CCCC1	-33	.	-5	.
SMILES	SUMO Mot1 rescue	HIF act	ALR inh	PfM18AAP inh
COCCn1c(C)cc(C(=O)CSc2ccc(NC(C)=O)cc2)c1C	-16	1	98*	11
Cc1cccc(-c2nc(CSc3nc4c(c(=O)[nH]3)CCC4)c(C)o2)c1	-1	0	99*	-8
COC(=O)c1ccc(N2NC(=O)/C(=C/c3cc(OC)c(OC)c(OC)c3)C2=O)cc1	9	0	.	6
COC(=O)CCCn1nc(NC(=O)COc2ccc(F)cc2)cc1C	3	-1	-7	-11
CCCc1nc(SCC(=O)c2ccc(F)cc2)c2ccccc2n1	14	0	99*	7
O=C(CSc1nc2ccccc2[nH]1)N1c2ccccc2Sc2ccccc21	100	0	.	8
Cc1ccc(S(C)(=O)=O)cc1C(=O)Nc1ccc(S(=O)(=O)Nc2nccs2)cc1	-20	.	97*	.
CN(C)CCCN(C(=O)c1cc2cc([N+](=O)[O-])ccc2s1)c1nc2cc3c(cc2s1)OCCO3	-29	-4	-4	.
O=C(Nc1ccc(F)cc1)C1CCCO1 (configuration not stated)	-3	-1	-4	7
Cc1nc(-c2ccccc2)cc(N2CCCC2)n1	-7	0	7	-4
COc1cccc(-c2nnc(NC(=O)Cc3cccs3)s2)c1	-2	2	2	-14
CC1=NNC(=O)/C1=C\c1cn(-c2ccccc2)nc1-c1cccs1	-11	0	-1	45*
NC(=O)c1c(NC(=O)c2ccccc2F)sc2c1CCCC2	6	-25	0	5
O=C(Cn1nnc(-c2ccncc2)n1)N(C1CCCCC1)C1CCCCC1	116	.	-4	-1
Cc1nc2nc(SCc3ccc([N+](=O)[O-])cc3)[nH]c2cc1Br	-1	1	-11	-1
O=C(NCC1CCCO1)c1ccc2c(c1)N(Cc1ccccc1)CCS2 (configuration not stated)	45	3	99*	10
CC(=O)Oc1ccc(C(=O)N2c3ccccc3NC(=O)C2C)cc1 (configuration not stated)	0	0	3	-1
COCCN(C(=O)COC(=O)Cc1cccc(OC)c1)c1c(N)n(CC(C)C)c(=O)[nH]c1=O	-14	0	-6	.
COCCCNC(=S)NNC(=O)c1cccnc1	35	0	18	-10
Cc1ccc(CNc2ccc3c(c2)ncn3C(C)C)cc1	17	3	93*	24
COc1cccc(CNC(=O)c2ccc(CS(=O)c3ccccc3)o2)c1 (configuration not stated)	31	0	-3	-9
COc1ccc(-c2cc(-c3cccs3)c(C#N)c(SCC(=O)NCc3ccccc3)n2)cc1	-1	-32	1	0
Cc1ccc(-c2csc(NC(=O)CN3CC(C)OC(C)C3)n2)cc1 (configuration not stated)	4	3	98*	0
CCOc1ccc(S(=O)(=O)N2CCN(Cc3ccc4c(c3)OCO4)CC2)cc1C	328*	1	4	-10
Cc1cnc([N+](=O)[O-])n1CCOC(=O)NC(=O)c1ccc(F)cc1	1	0	-7	2
SMILES	SUMO Mot1 rescue	HIF act	ALR inh	PfM18AAP inh
COc1cccc(/C=N/NC(=O)c2nc(-c3ccccc3)cc(-c3ccccc3)n2)c1O	65	11*	.	-5
Cc1ccc(CN2CCSc3ccc(C(=O)N4CCOCC4)cc32)cc1	6	1	99*	2
Cc1c(C(=O)N/N=C/c2ccc(N3CCOCC3)cc2)nc2ccccn12	-1	1	10	0
COCCn1c(SCC(=O)c2cccc(OC)c2)nnc1-c1ccco1	-10	0	93*	2
O=C(N1CCOCC1)N1CCc2ccccc21	-1	1	-9	-3
COC(=O)c1ccsc1NS(=O)(=O)c1ccccc1	60	0	80*	-12
COc1ccc2c(c1)c(=O)oc1c(C)c(OC(C)C(=O)N[C@@H](Cc3c[nH]c4ccc(O)cc34)C(=O)O)ccc12 (some centres not stated)	-5	0	17	8
